# From PubChem
# An excerpt weighted towards active compounds, which were near 21% of everything screened.
# DT40 TDP1 CPT – qHTS for Inhibitors of human tyrosyl-DNA phosphodiesterase 1 (TDP1): qHTS in cells in presence of CPT; chicken DT40 Tdp1-/-;hTDP1 cells + 20 nM CPT, ATP luminescence, 48 h; Potency, µM (series often up to 46.2 µM), without a hit: at the top dose activity change, negative = growth inhibition, actives largely listed as inhibitors; 12% of 420,000 active; also: potency is read from the fitted curve at half-maximal effect; % is scaled to controls: 0 for no effect and ±100 for the full control effect; nearly all actives have a fitted effect of over 55% in size
#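 Chicken DT40 Tdp1-/- cells stably complemented with human TDP1 were seeded at 400 cells/well in medium containing 20 nM camptothecin, exposed to pin-transferred compounds, and grown at 37 °C for at least 48 hr. Viability was read as ATP luminescence.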
# DRD3 antagonist – qHTS of D3 Dopamine Receptor Antagonist: qHTS; 2.5% of 360,000 active; D3R cells, DiscoveRx beta-arrestin luminescence, antagonist mode; hits give low values; max response, negative = inhibition, %; AID 652054, 2013; in the data active = max response below about -50%; inconclusive = no clear call, values can overlap the other calls; also: % is scaled to controls: 0 for no effect and ±100 for the full control effect
# Target sequence (P35462 whole entry, looked up): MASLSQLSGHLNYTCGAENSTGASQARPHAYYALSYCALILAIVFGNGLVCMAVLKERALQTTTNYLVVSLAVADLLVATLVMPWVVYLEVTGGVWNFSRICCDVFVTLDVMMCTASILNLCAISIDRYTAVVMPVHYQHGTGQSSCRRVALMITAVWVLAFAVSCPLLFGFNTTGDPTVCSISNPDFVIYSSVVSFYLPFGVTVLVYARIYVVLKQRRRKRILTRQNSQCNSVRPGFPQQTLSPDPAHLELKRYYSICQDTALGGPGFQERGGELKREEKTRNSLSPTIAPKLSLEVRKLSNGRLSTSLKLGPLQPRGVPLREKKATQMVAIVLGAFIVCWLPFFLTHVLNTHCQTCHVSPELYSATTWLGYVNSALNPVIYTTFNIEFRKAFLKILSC
#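 Cells expressing the human receptor were seeded at 1500 cells/well, incubated overnight at 37 degrees C in 5% CO2, then exposed to library compounds with dopamine controls for 90 minutes at 37 degrees C before luminescent detection.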
# D3 ag – qHTS of D3 Dopamine Receptor Agonist: qHTS. D3R DiscoveRx beta-arrestin cells, luminescence, 90 min. max activation, %. 0.58% of 410,000 active. AID 652048, 2013; in the data active = max activation above about 30%; also: 0% is about no effect
#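 Agonist-mode cell screen: cells plated at 1500/well and incubated overnight at 37 °C, then exposed to library compounds for 90 min at 37 °C. Detection reagent was added for 30–60 min at room temperature, and luminescence was read.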
# ClpP mod – qHTS Assay for Activators of ClpP; 1.9% of 340,000 active; purified B. subtilis ClpP, FRET peptide cleavage, 20 min; AID 651965, 2013; ATP-dependent Clp protease proteolytic subunit (Bacillus subtilis (strain 168)), P80244; Potency, µM (doses to about 57.5 µM), for inactives: at the highest dose activity change, negative = active; active = well fitted falling curve with a large enough effect; inconclusive = small, poorly fitted or top-dose-only effect; inactive = no such curve, though single readings can be large or run the other way; also: potency is read from the fitted curve at half-maximal effect; the source files actives as falling curves though it sought activators and does not explain the sign; nearly all actives have a fitted effect of over 65% in size
# Target sequence (P80244 whole entry, looked up): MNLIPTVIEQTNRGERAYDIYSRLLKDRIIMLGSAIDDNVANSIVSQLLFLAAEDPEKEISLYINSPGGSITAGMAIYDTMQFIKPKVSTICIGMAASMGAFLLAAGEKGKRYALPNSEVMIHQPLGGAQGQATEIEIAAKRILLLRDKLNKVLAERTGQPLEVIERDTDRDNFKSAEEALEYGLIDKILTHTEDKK
#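 FRET quenching reversal measured ClpP activation: 10 microg/mL B. subtilis ClpP at pH 8 with the FRET-FV decapeptide, read at 430 nm after 320 nm excitation. The 20-min minus 0-min signal was scaled between DMSO/no-enzyme wells and ADEP (5.8 microM final).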
# TDP1 cell noCPT – qHTS for Inhibitors of human tyrosyl-DNA phosphodiesterase 1 (TDP1): qHTS in cells in absence of CPT; DT40 Tdp1-/- hTDP1 cells, no CPT, ATP luminescence, 48 h; Potency, µM (highest dose often 46.2 µM), without a hit: top-dose activity change, negative = growth inhibition, most hits filed as inhibitors; 15% of 420,000 active; also: potency is read from the fitted curve at half-maximal effect; % is scaled to controls: 0 for no effect and ±100 for the full control effect; nearly all actives have a fitted effect of over 55% in size
#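 Compound effects on proliferation are scored in DT40 Tdp1-/-;hTDP1 cells in the absence of CPT. ATP levels (CellTiter-Glo luminescence) are recorded after a ≥48 hr, 37 °C incubation.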
# IL1B secr inh – qHTS for Inhibitors of Inflammasome Signaling: IL-1-beta AlphaLISA Primary Screen; THP-1 LPS/ATP IL-1B secretion, AlphaLISA, 16 h; hits give low values; 4.7% of 360,000 active; activity change, % at 57.5 µM; in the data active = activity change below about -50%; inconclusive = mostly about -30% to -49%; also: % is scaled to controls: 0 for no effect and ±100 for the full control effect
#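 THP-1 cells pretreated 1 hr with compounds (up to 57.5 uM final), then stimulated with LPS (250 ng/mL final) plus ATP (1.25 mM final); secreted IL-1B measured by AlphaLISA after 16 hr, decreased signal indicating inhibition.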
# The depositor's hits bear a star; i = inactive; ? = inconclusive; . = no result shown; ! = not active in a repeat; [ ] = another dose, or the depositor's remark. Unless noted, calls follow the shape of the dose curve; as a rule, active = well fitted inhibition curve with a large enough effect; inconclusive = small, poorly fitted or top-dose-only effect; inactive = flat fitted curve, though single readings scatter.
SMILES,DT40 TDP1 CPT,DRD3 antagonist,D3 ag,ClpP mod,TDP1 cell noCPT,IL1B secr inh
CCC(=O)N1Cc2cc(C(=O)NCC(F)(F)F)nc(-c3cccc(-c4cncnc4)c3)c2[C@@H]1CCO,21µM*,0,-18,1%,?,-1
COc1cc(/C=C2/SC(=O)NC2=O)ccc1Oc1ccc([N+](=O)[O-])cc1[N+](=O)[O-],?,-2,8,0%,?,?
Cn1c(C(=O)NC2CC2)cc2c(=O)n(C)c3ccccc3c21,?,-22,1,?,?,-63*
Cc1ccc(S(=O)(=O)N2CCN(C(=O)Cc3ccc(S(=O)(=O)N4CCOCC4)s3)CC2)cc1,-19%,1,13,0%,-19%,3
COc1cccc(OC)c1OCCCOc1c(OC)cccc1OC,-13%,-4,-2,0%,?,10
O=C1C(=O)N(Cc2cccnc2)C(c2cccc([N+](=O)[O-])c2)/C1=C(/O)c1ccc2c(c1)OCO2 (configuration not stated),-11%,-20,3,1%,4%,0
Fc1ccccc1CN1CCN(c2ncccn2)CC1,6%,-2,23,0%,-1%,13
C=CC1=C(C(=O)O)N2C(=O)[C@@H](NC(=O)/C(=N/OCC(=O)O)c3csc(N)n3)[C@H]2SC1 (stereo in doubt),-10%[21.1 µM],.,1,.,-1%[21.1 µM],.
O=C(Nc1ccc(NC(=O)c2ccccc2F)cn1)c1ccco1,?,-9,-3,.,?,-17
Cc1ccc(-c2cc(C(=O)Nc3ccccc3C(N)=O)c3ccccc3n2)o1,15µM*,26,13,.,10µM*,-22
CNc1nc(NCc2ccc(N(C)C)cc2)c2sccc2n1,18µM*,-10,-19,-3%,16µM*,29
CC(C)N(C(=O)[C@H]1C[C@H](CC(=O)NCCc2ccccn2)C(=O)N2CCc3c([nH]c4cc(-c5ccco5)ccc34)[C@]12C)C(C)C,?,-9,21,4%,?,?
Cc1cc(C)n(CCC(=O)N/N=C/c2ccc(O)cc2O)n1,?,13,-7,-2%,23µM*,98
O=C(CNC(c1ccccc1)c1ccccc1)Nc1ccccc1F,?,-26,-7,.,?,-3
CS(=O)(=O)Nc1ccc(-c2ccc3nccn3c2)cc1,?,-2,1,1%,-17%,10
CC(=O)N1CCCC1(C(=O)O)c1ccccc1 (configuration not stated),-5%,2,-4,.,-12%,5
Cc1ccc(NC(=S)NCC2CCCO2)cc1C (configuration not stated),4%,20,5,2%,-6%,7
CCOC(=O)N1CCC(NC(=O)c2cc(COc3ccccc3SC)on2)CC1,3.7µM*,5,-5,?,1.5µM*,-22
COc1ccc(S(=O)(=O)NCCc2csc(-c3cccnc3)n2)cc1,15µM*,4,2,4%,-29%,1
CCOC(=O)C1CCCN(C(=O)c2ccc(-c3ccc([N+](=O)[O-])cc3)o2)C1 (configuration not stated),12µM*,-3,-19,1%,12µM*,-22
COc1ccc(CNC(=O)CCC2N=C3c4ccccc4N=C(SCC(=O)NCC4CCCO4)N3C2=O)cc1 (configuration not stated),1%,8,0,3%,3%,22
CCc1nn2c(=O)cc(COC(=O)Cc3ccccc3)nc2s1,?,.,9,-7%,1%,.
C#CCOCCOCCOCCNc1nc(N2CCN(C(=O)CCCCCCCCCCNC(=O)[C@H](CCCCN)n3cc(C[C@@H](C)CC)nn3)CC2)nc(N2CCN(C(=O)CCCCCCCCCCNC(=O)[C@@H]([C@H](C)O)n3cc(C)nn3)CC2)n1,4.6µM*,-59*,-12,1%,5.2µM*,?
CC1(Cc2ccc(OC(F)(F)F)cc2)C(=O)Nc2c(Cl)ccc(Cl)c21 (configuration not stated),?,0,0,2%,?,48
CCN(Cc1ccccc1)C(=O)Cn1cc(S(=O)(=O)Cc2cccc(Cl)c2)c2ccccc21,?,.,5,0%,?,.
SMILES,DT40 TDP1 CPT,DRD3 antagonist,D3 ag,ClpP mod,TDP1 cell noCPT,IL1B secr inh
CCc1ccccc1NC(=O)C1(C)Cc2ccccc2C(=O)O1 (configuration not stated),-4%,.,5,-2%,-22%,.
CCCCn1c(SCC(=O)c2ccc(O)c(O)c2)nc2ccsc2c1=O,15µM*,75,9,0%,23µM*,1
O=C(O)CCC(=O)c1ccc2sc3ccccc3c2c1,-1%,6,2,?,0%,1
CC/C(=C\C(=O)c1ccncc1)Nc1ccc(O)cc1,?,-17,-12,-5%,21µM*,?
O=S(=O)(c1cc(O)ccc1O)c1cccc2c(S(=O)(=O)c3cc(O)ccc3O)cccc12,-15%,4,-9,0%,-21%,27
O=C(C[C@@H]1C[C@H]2c3cc(NC(=O)NC4CCCCC4)ccc3O[C@H]2[C@H](CO)O1)NC1CCCCC1,?,-19,-7,-2%,15µM*,?
CC(Oc1ccc(Cl)cc1)C(=O)Nc1ccccc1N1CCOCC1 (configuration not stated),?,14,2,-7%,21µM*,6
COc1cc(CC(=O)Nc2ccc(N3CCOCC3)cc2)cc(OC)c1OC,3%,-6,-9,.,-24%,48
Cc1ccc(C(c2nnnn2C(C)(C)C)N2CCN(C3CCCC3)CC2)cc1 (configuration not stated),-25%,-92*,-16,1%,?,5
COc1cc2c(cc1OC)CN(C(=O)COc1ccccc1C#N)CC2,21µM*,24,3,.,12µM*,-74*
CCC(=O)Nc1ccc(C)cc1-c1nc2ccccc2n(C(C)C(=O)Nc2ccccc2CC)c1=O (configuration not stated),18µM*,.,-15,16%,21µM*,.
O=C(NCc1ccc(Cl)cc1)C1CCN(c2cnccn2)CC1,1%,7,16,-14%,4%,36
CCOC(=O)C1=C(C)Nc2ccccc2N=C1NC(=O)C1CCN(C(=O)c2ccccc2C)CC1,?,8,-2,.,-18%,0
COc1ccc(Cl)c(-c2cc(C(=O)Nc3ccc(F)cc3)[nH]n2)c1,15µM*,-52*,-20,5%,23µM*,?
